# An excerpt weighted towards active compounds, which were near 2.9% of everything screened.
# PAFAH1B3 FP inh: PAFAH1B3 enzyme inhibitors, primary screen, biochemical, fluorescence polarization, human. inhibition, % at 3.39 µM. Platelet-activating factor acetylhydrolase IB subunit alpha1 (Homo sapiens), Q15102. recombinant PAFAH1B3, FP-rhodamine probe. 0.28% of 340,000 active;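 active means inhibition above the screen-wide average of all tested compounds plus 3 SD, cut at about 25% in these data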;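 further: 0% = enzyme with DMSO only and 100% = wells lacking PAFAH1B3 protein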
# Target sequence (Q15102 whole entry, looked up): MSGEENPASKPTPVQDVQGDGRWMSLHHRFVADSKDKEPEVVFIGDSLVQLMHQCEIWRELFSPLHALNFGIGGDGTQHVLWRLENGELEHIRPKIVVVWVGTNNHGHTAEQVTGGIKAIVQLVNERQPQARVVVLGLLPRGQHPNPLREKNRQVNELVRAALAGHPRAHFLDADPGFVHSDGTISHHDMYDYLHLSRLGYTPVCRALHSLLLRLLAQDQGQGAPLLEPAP
# PME-1 primary: PME-1 inhibitors via competitive probe labeling, primary screen, biochemical, fluorescence polarization, FP-Rh probe, HTS; Protein phosphatase methylesterase 1 (Homo sapiens), Q9Y570; recombinant PME-1; inhibition, % at 5.9 µM; 0.53% of 320,000 active;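 active means inhibition above the campaign mean of all compounds plus 3 SD, cut at about 26% in these data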;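 further: competitive labeling of PME-1 active site by serine hydrolase directed probe; 0% = PME-1 with DMSO and 100% = wells lacking PME-1 enzyme; inhibitors block probe labeling so polarization falls and inhibition rises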
# Target sequence (Q9Y570 whole entry, looked up): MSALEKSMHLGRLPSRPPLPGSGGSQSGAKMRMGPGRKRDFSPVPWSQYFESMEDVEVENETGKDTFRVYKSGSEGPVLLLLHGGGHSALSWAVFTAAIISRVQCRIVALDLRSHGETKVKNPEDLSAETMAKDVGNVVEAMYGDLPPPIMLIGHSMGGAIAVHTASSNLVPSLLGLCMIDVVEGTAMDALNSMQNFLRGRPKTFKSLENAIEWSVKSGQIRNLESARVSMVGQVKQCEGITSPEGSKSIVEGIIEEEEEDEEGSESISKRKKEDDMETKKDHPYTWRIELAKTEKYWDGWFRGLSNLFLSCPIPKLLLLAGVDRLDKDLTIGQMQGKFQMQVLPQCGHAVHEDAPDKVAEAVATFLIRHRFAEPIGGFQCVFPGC
# Fam108B counter: mouse Fam108B serine hydrolase inhibitors, primary screen, counter-screen for RBBP9 inhibitor project, biochemical, fluorescence polarization; recombinant Fam108B, FP-Rh probe fluorescence polarization; inhibition, % at 9.51 µM; 0.33% of 300,000 active; AID 1947, 2009;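 active means inhibition above the screen mean inhibition plus 3 SD, computed separately per campaign, cut at about 18% in these data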;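 further: inhibitors lower polarization as less probe binds the enzyme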
# PAFAH2 FP inh: PAFAH2 enzyme inhibitors, primary screen, biochemical, fluorescence polarization, human. recombinant PAFAH2, FP-rhodamine activity probe. Platelet-activating factor acetylhydrolase 2, cytoplasmic (Homo sapiens), Q99487. AID 492956, 2010. 0.99% of 340,000 active. inhibition, % at 3.39 µM;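 active means inhibition above the mean over all tested compounds plus 3 SD, cut at about 30% in these data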;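 further: inhibitors block probe labeling of enzyme so polarization drops; 0% = enzyme with DMSO and 100% = wells lacking PAFAH2 protein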
# pPAFAH inh: pPAFAH enzyme inhibitors, primary screen, biochemical, fluorescence polarization, human. 1.5% of 330,000 active. Platelet-activating factor acetylhydrolase (Homo sapiens), Q13093. inhibition, % at 3.39 µM. recombinant pPAFAH, FP-rhodamine probe fluorescence polarization;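 active means inhibition above the mean inhibition across the screen plus 3 SD, cut at about 25% in these data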;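 further: inhibitors block binding of the rhodamine activity-based probe so polarization drops; 0% = enzyme with DMSO and 100% = wells lacking pPAFAH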
# PAFAH1B2 inh: PAFAH1B2 enzyme inhibitors, primary screen, biochemical, fluorescence polarization, human | recombinant PAFAH1B2, FP-rhodamine activity probe | inhibition, % at 3.39 µM | Platelet-activating factor acetylhydrolase IB subunit alpha2 (Homo sapiens), P68402 | 1.2% of 340,000 active;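 active means inhibition above the mean of all tested compounds plus 3 SD, cut at about 24% in these data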;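 further: 0% = enzyme with DMSO and 100% = wells lacking PAFAH1B2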
# Active calls of the source: *; · = not tested or not shown.
SMILES,PAFAH1B3 FP inh,PME-1 primary,Fam108B counter,PAFAH2 FP inh,pPAFAH inh,PAFAH1B2 inh
CCC1COC(c2cccn2Cc2ccccc2Cl)=N1 (stereo not given),9.3,4.1,0.0,5.8,7.5,5.3
CN1CCN(S(=O)(=O)c2cccc(C(=O)Nc3cc(C(N)=O)cc(C(N)=O)c3)c2)CC1,3.0,4.9,2.0,3.3,3.5,25.1*
N#CC(=C=[N-])C1=C(C#N)C(c2ccccc2F)C([n+]2ccccc2)C(O)(C2CC2)N1 (stereo not given),5.0,2.3,16.1,2.5,30.1*,-0.5
O=C(COC(=O)c1ccc([N+](=O)[O-])s1)NNC(=O)c1ccccc1,35.6*,·,·,36.0*,21.7,10.0
O=C1N[C@@H](Cc2ccccc2)COC(=O)[C@@H](Cc2ccc(F)cc2)CC/C=C/C[C@@H]1CC(=O)N(CCO)Cc1ccccc1,4.2,·,·,14.9,9.3,25.9*
COc1ccccc1NS(=O)(=O)c1cc([N+](=O)[O-])ccc1N/N=C/c1c(C)[nH]c2ccccc12,6.4,11.5,18.1,-10.6,5.4,-3.4
CN(C)c1ccnc(Oc2ccccc2)c1C#N,0.1,·,·,-5.1,·,3.7
C=CCSc1nnc(CCc2ccccc2)n1N,4.0,·,·,1.2,·,4.1
CC1(C)C(=O)Nc2ccccc2N1C(=O)COC(=O)Cc1ccc(Cl)c(Cl)c1,8.6,·,·,7.7,19.6,28.4*
CC(=O)NNC(=O)c1sc(=S)n2c1[nH]c(=O)c1sccc12,16.6,-2.2,10.4,20.3,33.4*,5.8
O=C(Nc1ccc2c(c1)CCC2)Nc1ccc2c(c1)OCO2,7.0,3.5,-0.6,2.4,25.4*,1.6
CC(=O)c1cccc(NC(=O)COC(=O)CCNS(=O)(=O)c2ccccc2)c1,8.0,·,·,7.5,28.8*,4.7
CC(=O)Nc1ccc(NC(=O)COC(=O)c2cc(S(=O)(=O)N3CCCC3)ccc2O)cc1,4.6,·,·,9.3,-2.5,3.3
COc1ccc(S(=O)(=O)N(C)C[C@H]2Oc3ccc(NS(=O)(=O)c4ccccc4)cc3CC(=O)N([C@H](C)CO)C[C@@H]2C)cc1,10.7,·,·,4.5,15.4,11.1
O=c1ccnc(Nc2ccc([N+](=O)[O-])cc2)[nH]1,11.6,0.1,-1.6,2.9,3.8,8.3
CN(C)C=Nc1ccccc1C1C=NNC1=O (stereo not given),·,28.2*,1.0,·,7.6,·
O=C(Nc1ccc2c(c1)OCCO2)Nc1ccc2c(c1)OCO2,6.6,14.4,3.3,-3.1,6.0,5.0
O=C(Cc1cccs1)NCc1cc(Cl)cc(Cl)c1,-1.1,-1.7,-4.0,6.2,1.9,5.8
O=C(N/N=C/c1c[nH]c2ccccc12)c1cc(-c2cccc3ccccc23)n[nH]1,9.6,27.9*,2.9,-16.9,12.4,-0.5
O=C1C[C@@H]2c3c(cccc3CN1Cc1ccccc1F)C[C@@H](O)[C@H]2O,2.3,·,·,-0.8,·,7.2
CCC(C)CCCCCCCCCCC(=O)O (stereo not given),13.6,4.2,2.3,8.7,7.1,48.4*
O=C(COC(=O)c1cc(Cl)ccc1Cl)NC1CCCC1,-1.2,7.4,7.1,13.0,4.5,3.3
Nc1ccc2nc3c(=O)n(C4CCCCC4)c(=O)[nH]c3nc2c1,8.9,13.0,9.4,20.2,25.9*,6.2
COC(=O)c1ccc(CSc2nc3scc(-c4cccs4)c3c(=O)[nH]2)o1,5.8,1.5,2.3,15.7,28.7*,11.4
CC(C)CCN1CCN=C1Nc1ccccc1,5.2,-0.6,-0.4,1.5,1.6,8.9
SMILES,PAFAH1B3 FP inh,PME-1 primary,Fam108B counter,PAFAH2 FP inh,pPAFAH inh,PAFAH1B2 inh
CC(=O)c1ccc(-n2c(CCC(=O)O)ccc2-c2cccs2)cc1,-3.7,0.4,-1.2,1.9,6.1,2.5
CCN(CC)c1ccc(S(=O)(=O)N2CCOCC2)cc1NS(C)(=O)=O,·,1.8,2.2,·,-9.1,·
CC(C)CNC(=O)COC(=O)c1c2c(nc3ccccc13)/C(=C\c1cccs1)CC2,1.6,·,·,-1.2,·,2.2
O=C1CN(C(=O)c2ccccc2F)C(c2ccccc2)c2cc(F)ccc2N1 (stereo not given),8.0,30.0*,1.0,-0.4,4.3,5.9
COc1ccc(NC(=O)N(C)C[C@H]2Oc3ccc(NC(=O)Cc4ccccc4)cc3CC(=O)N([C@H](C)CO)C[C@H]2C)cc1,6.2,·,·,-3.4,31.2*,1.1
CCOC(=O)CCCCCC(=O)Nc1ccc2c(c1)C(=O)N([C@H](C)CO)C[C@@H](C)[C@H](CN(C)Cc1ccc3c(c1)OCO3)O2,0.3,·,·,2.4,20.4,5.3
O=C(COC(=O)CCNS(=O)(=O)c1ccccc1)NC(=O)Cc1ccccc1,5.1,2.9,·,-3.1,30.3*,7.9
O=C(O)c1cnn(-c2nc(-c3ccc(Br)cc3)cs2)c1C(F)(F)F,12.6,2.7,-0.1,1.9,10.0,40.5*
NS(=O)(=O)c1ccc(NC(=O)CSc2nc(Nc3ccccc3)nc(N3CCOCC3)n2)cc1,4.7,-6.9,-1.5,-3.4,5.7,2.3
Cc1ccccc1N(C(=O)CS(=O)CC(=O)Nc1ccc(F)cc1)C(C)C(=O)NC(C)(C)C (stereo not given),6.1,-2.6,1.2,11.3,-1.1,-4.8
O=C(CCCc1nc2ccccc2s1)NCc1cccnc1,3.5,0.2,-5.5,6.7,1.1,0.4
CC1CCCN(S(=O)(=O)c2ccc(Br)s2)C1 (stereo not given),2.2,7.9,-2.2,-0.5,1.9,10.4
CN1C(=O)C(CC(=O)Nc2ccc(F)cc2)N(CCCc2ccccc2)C1=S (stereo not given),1.9,10.5,4.8,1.4,1.6,27.0*
COc1ccccc1C(=O)Nc1ccc(Br)cc1C,5.5,-7.5,-3.4,2.9,3.7,-2.5
Nc1cc2sc(-c3ccc(C(=O)O)cc3)nc2cc1Cl,6.0,-0.7,0.4,4.3,7.8,3.4
COc1ccc(S(=O)(=O)Nc2ccc(C)c(S(=O)(=O)N3CCOCC3)c2)cc1[N+](=O)[O-],-2.4,·,·,-1.5,·,-1.8
